Laboratory results as given in PubChem BioAssay.
Calls of active or inactive are those of the source.

Key:
[1] = tested on: Plasmodium falciparum Sir2 (PF13_0152, Sir2A); experiment: pfSir2 binders on small-molecule microarrays, primary screen, biochemical, small-molecule microarray, 635 nm fluorescence (AID 1098); conditions: small-molecule microarray binding, fluorescence 635 nm; higher = more signal;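 further: score merges spot fluorescence intensity with its signal-to-noise ratio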
[2] = small-molecule microarray binders of probe aDKK1, primary screen, biochemical, biotinylated probe, 635/667 nm fluorescence (AID 1099); conditions: higher = more signal;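 further: score merges 667nm spot fluorescence with signal to noise across triplicate slides; reference of the scale not given here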
[3] = small-molecule microarray binders of probe aCHRDL2, primary screen, biochemical, biotinylated probe, 635/667 nm fluorescence (AID 1100); conditions: higher = more signal
[4] = splicing luciferase reporter signal modulators, primary screen, spliceosome inhibition project, cell-based, HEK293, splice +/- reporter (AID 1101); conditions: luminescence, 24 h, higher = more signal, called active from +8 up or from −8 down;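 further: HEK293 cells carrying a splicing-competent luciferase reporter gene; test concentration not given here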
[5] = molecular target: Fibroblast growth factor 10 (Homo sapiens) (UniProt O15520); experiment: FGF10 binders on small-molecule microarrays, primary screen, biochemical, small-molecule microarray, 635 nm fluorescence (AID 1102); conditions: FGF10 binding, fluorescence 635 nm, higher = more signal
[6] = tested on: glycogen synthase kinase-3 (GSK3A per assay name; protocol says GSK3B); experiment: GSK3 binders on small-molecule microarrays, primary screen, biochemical, small-molecule microarray, 635 nm fluorescence, GSK3A (AID 1103); conditions: small-molecule microarray binding, fluorescence 635 nm; higher = more signal; further: the record names both GSK3A and GSK3B
[7] = molecular target: Epidermal growth factor receptor (Homo sapiens) (UniProt P00533); experiment: EGFR binders on small-molecule microarrays, primary screen, biochemical, small-molecule microarray, 635 nm fluorescence (AID 1104); conditions: EGFR binding, higher = more signal;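 further: score merges 667 nm emission intensity with spot signal to noise over triplicate slides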
[8] = molecular target: Follistatin-related protein 3 (Homo sapiens) (UniProt O95633); experiment: FSTL3 binders on small-molecule microarrays, primary screen, biochemical, small-molecule microarray, 635 nm fluorescence (AID 1105); conditions: FSTL3 binding, higher = more signal;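 further: score merges emission near 667 nm and signal to noise per printed spot across three slides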
[9] = molecular target: Dickkopf-related protein 1 (Homo sapiens) (UniProt O94907); experiment: DKK1 binders on small-molecule microarrays, primary screen, biochemical, small-molecule microarray, 635 nm fluorescence scan (AID 1106); conditions: DKK1 binding, higher = more signal;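 further: score merges emission near 667 nm with signal to noise over three replicate slides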
[10] = tested on: Inhibin beta A chain (activin A); experiment: INHBA (activin A) binders on microarrays, primary screen, biochemical, small-molecule microarray, 635 nm fluorescence scan (AID 1107); conditions: small-molecule microarray binding, higher = more signal;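 further: mouse activin A protein probed at 4.33 µg/mL on printed slides; score merges bound-protein fluorescence near 667 nm with spot signal-to-noise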

Epidermal growth factor receptor (Homo sapiens), sequence (P00533 whole entry, looked up): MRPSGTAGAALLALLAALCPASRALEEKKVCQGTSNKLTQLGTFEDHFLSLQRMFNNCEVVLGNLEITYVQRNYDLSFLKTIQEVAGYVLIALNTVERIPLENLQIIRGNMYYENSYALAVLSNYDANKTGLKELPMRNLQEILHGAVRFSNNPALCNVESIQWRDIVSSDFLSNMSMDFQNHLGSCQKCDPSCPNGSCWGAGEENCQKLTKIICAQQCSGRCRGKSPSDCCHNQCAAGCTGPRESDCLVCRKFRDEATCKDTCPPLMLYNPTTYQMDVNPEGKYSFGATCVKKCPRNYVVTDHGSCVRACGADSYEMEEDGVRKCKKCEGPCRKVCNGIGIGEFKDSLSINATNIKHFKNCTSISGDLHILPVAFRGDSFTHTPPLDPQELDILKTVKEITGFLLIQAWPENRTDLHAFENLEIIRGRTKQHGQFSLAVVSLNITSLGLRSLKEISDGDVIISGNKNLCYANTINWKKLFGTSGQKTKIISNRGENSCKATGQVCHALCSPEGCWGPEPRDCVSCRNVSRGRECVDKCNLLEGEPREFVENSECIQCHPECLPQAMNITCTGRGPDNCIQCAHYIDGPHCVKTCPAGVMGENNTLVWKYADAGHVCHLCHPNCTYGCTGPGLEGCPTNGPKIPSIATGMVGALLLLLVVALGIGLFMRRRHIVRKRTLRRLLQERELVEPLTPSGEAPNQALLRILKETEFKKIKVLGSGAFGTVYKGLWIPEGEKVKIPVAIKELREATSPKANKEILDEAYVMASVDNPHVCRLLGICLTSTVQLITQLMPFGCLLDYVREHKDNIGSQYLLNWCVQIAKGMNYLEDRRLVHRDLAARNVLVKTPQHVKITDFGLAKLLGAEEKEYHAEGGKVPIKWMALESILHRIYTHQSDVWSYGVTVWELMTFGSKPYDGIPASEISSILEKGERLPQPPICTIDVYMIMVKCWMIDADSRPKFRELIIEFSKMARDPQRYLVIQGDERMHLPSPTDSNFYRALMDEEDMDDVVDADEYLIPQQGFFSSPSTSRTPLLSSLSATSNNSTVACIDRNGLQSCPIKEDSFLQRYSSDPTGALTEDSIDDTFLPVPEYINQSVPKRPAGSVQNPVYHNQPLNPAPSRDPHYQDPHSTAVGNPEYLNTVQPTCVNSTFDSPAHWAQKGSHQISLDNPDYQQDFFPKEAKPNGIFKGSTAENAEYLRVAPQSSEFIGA
Dickkopf-related protein 1 (Homo sapiens), sequence (O94907 whole entry, looked up): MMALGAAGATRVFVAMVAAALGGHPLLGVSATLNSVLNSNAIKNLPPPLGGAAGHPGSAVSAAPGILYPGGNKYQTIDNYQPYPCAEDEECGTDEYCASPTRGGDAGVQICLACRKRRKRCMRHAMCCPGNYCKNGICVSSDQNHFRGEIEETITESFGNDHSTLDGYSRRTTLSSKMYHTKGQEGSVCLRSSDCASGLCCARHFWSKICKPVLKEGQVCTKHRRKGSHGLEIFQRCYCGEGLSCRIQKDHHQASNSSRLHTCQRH
Follistatin-related protein 3 (Homo sapiens), sequence (O95633 whole entry, looked up): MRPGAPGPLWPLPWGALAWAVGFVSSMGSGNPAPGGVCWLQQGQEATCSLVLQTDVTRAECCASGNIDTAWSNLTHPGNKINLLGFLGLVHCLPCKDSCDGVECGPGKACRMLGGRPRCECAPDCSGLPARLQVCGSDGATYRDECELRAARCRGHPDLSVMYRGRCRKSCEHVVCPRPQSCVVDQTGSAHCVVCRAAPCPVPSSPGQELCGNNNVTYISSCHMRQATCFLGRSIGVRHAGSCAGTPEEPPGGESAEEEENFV
Fibroblast growth factor 10 (Homo sapiens), sequence (O15520 whole entry, looked up): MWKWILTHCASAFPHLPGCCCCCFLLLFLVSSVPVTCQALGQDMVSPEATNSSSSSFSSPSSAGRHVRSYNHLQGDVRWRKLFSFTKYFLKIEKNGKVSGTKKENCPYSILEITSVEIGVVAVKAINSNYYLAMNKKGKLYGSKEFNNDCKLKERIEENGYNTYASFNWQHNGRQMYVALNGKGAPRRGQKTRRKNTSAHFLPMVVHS

| Compound | composite z-score [1] | composite z-score [2] | composite z-score [3] | z-score [4] | composite z-score [5] | composite z-score [6] | composite z-score [7] | composite z-score [8] | composite z-score [9] | composite z-score [10] |
| --- | --- | --- | --- | --- | --- | --- | --- | --- | --- | --- |
| COc1cccc(/C=C/C=O)c1 | -0.663 | 0.24 | -0.326 | 0.85 (inactive) | 0.393 | 0.0414 | 0.417 | 0.237 | 0.339 | -0.115 |
| COc1cc2c(cc1OC)CN(C(=O)[C@@H]1[C@H]3C(=O)O[C@H](c4ccccc4)[C@H](c4ccccc4)N3[C@H](c3ccc(OCCO)cc3)[C@@]13C(=O)Nc1ccccc13)CC2 | 1.41 | 0.0269 | 0.0159 | 0.576 (inactive) | 1.4 | 1.17 | 0.399 | 1.07 | 0.343 | 0.508 |
| O=C1NC(=O)C2C1C=CC(C(O)c1c(F)cccc1Cl)N2Nc1ccc(Cl)cc1Cl (stereo not given) | 1.49 | 1.4 | 1.41 | 1.57 (inactive) | 0.185 | 0.249 | -0.391 | 0.0256 | -0.367 | 1.29 |
| COC(=O)[C@@]1(Cc2ccc(OC)cc2)[C@H]2c3cc(C(=O)N4CCCC4)n(Cc4c(-c5ccccc5)noc4C)c3C[C@H]2CN1C(=O)c1ccccc1 | 0.743 | 1.08 | 1.12 | -3.14 (inactive) | 1.4 | 0.495 | 0.713 | 1.2 | -0.414 | 0.641 |
| CC(C)N1CC=CC23O[C@@H]4C=CCOC(=O)[C@@H]4[C@H]2C(=O)N(CCCO)[C@@H]3C1=O (stereo not given in full) | 1.95 | -0.286 | 0.627 | -3 (inactive) | -0.0827 | 0.0274 | -0.42 | -0.123 | -0.74 | 0.929 |
| [N-]=[N+]=NCc1ccccc1[C@@H]1OC(c2ccc(OCCCO)cc2)=N[C@]1(CCS(=O)(=O)c1ccccc1)C(=O)NCC(O)CO (stereo not given in full) | 1.46 | 0.76 | 1.03 | -1.33 (inactive) | 1.22 | -0.323 | -0.0077 | 0.6 | -0.227 | 0.736 |
| O=C1OCC=C[C@H]2OC34C=CCN(Cc5ccccc5)C(=O)[C@H]3N(CCCCCCO)C(=O)[C@@H]4[C@@H]12 (stereo not given in full) | 1.82 | -0.305 | 0.777 | 0.148 (inactive) | -0.735 | -0.868 | -0.825 | -0.608 | -1.03 | 0.652 |
| O=C1O[C@H](c2ccccc2)[C@H](c2ccccc2)N2[C@H]1[C@@H](C(=O)Nc1nc3ccccc3s1)[C@]1(C(=O)Nc3ccccc31)[C@H]2c1ccc(OCCO)cc1 | 1.35 | 0.07 | 0.341 | -0.472 (inactive) | 0.841 | 1.31 | 0.836 | 1.36 | 1.31 | 0.715 |
| COC(=O)[C@@]1(Cc2ccc(OC)cc2)[C@H]2c3cc(C(=O)N(C)C)n(CCO)c3C[C@H]2CN1C(=O)c1ccccc1 | 0.137 | 1.14 | 1.27 | 0.994 (inactive) | 0.0882 | -0.402 | -0.735 | -0.42 | -1.18 | 1.07 |
| O=C1OCC=C[C@H]2OC34C=CCN(c5ccc(Cl)cc5)C(=O)[C@H]3N(CCO)C(=O)[C@@H]4[C@@H]12 (stereo not given in full) | 0.201 | -0.521 | 0.777 | 0.169 (inactive) | -0.25 | -0.747 | -0.962 | -1.68 | -1.71 | -0.303 |
| CCOC(=O)C1CCCCN1 (stereo not given) | 0.19 | 1.06 | -0.193 | -0.283 (inactive) | 0.946 | 0.682 | 0.403 | 0.653 | 0.516 | -0.104 |
| CC(C)C(=C=CC[C@H](O)c1ccc(OCCO)cc1)C[C@H](O)c1ccccn1 | 0.471 | -0.0813 | -0.233 | -0.544 (inactive) | 0.275 | 0.372 | -0.511 | -0.11 | -0.478 | -0.262 |
| CO[C@H]1O[C@H](CO)[C@@H](OC(=O)Nc2ccccc2-c2ccccc2)[C@H](OC(=O)Nc2ccc3c(c2)OCO3)[C@H]1OC(=O)Nc1ccc2c(c1)OCO2 | 1.38 | 0.244 | 0.485 | -1.2 (inactive) | 1.24 | 1.32 | 0.17 | 1.43 | 0.298 | 0.752 |
| CCOC(=O)[C@H]1[C@@H]2C(=O)N3CCC[C@H]3[C@H](O[Si](C(C)C)(C(C)C)C(C)C)[C@H]2C=C2CCN(S(=O)(=O)c3ccc(C)cc3)C[C@H]21 | 0.779 | -0.341 | -0.535 | -1.73 (inactive) | 1 | 0.938 | 0.586 | 0.766 | 0.593 | 0.141 |
| C=C[C@@H](OC)[C@H](OC(=O)Nc1ccc(SC)cc1)c1ccc(O)c(F)c1 | 1.2 | -0.0849 | 0.293 | -1.17 (inactive) | 0.588 | 0.288 | -0.198 | 0.213 | 0.19 | 0.312 |
| C[N+](C)(C)CCCCCCNC(=O)[C@H]1C[C@H]2C(=O)N[C@@H](Cc3ccccc3)C(=O)N2[C@H]1c1ccc(O)cc1 | 1.27 | -0.265 | -0.534 | -0.0288 (inactive) | 0.98 | 0.637 | 0.192 | 0.894 | 0.834 | 0.445 |
| COCCOC(=O)N1C(=O)[C@@]2(c3cc(C#CC4(O)CCCCCC4)ccc31)[C@H](c1ccc(O)cc1)N1[C@H](c3ccccc3)[C@H](c3ccccc3)OC(=O)[C@H]1[C@@H]2C(=O)NC[C@H](O)c1ccccc1 | 0.355 | 0.655 | 0.692 | 0.355 (inactive) | 1.12 | 1.29 | 0.783 | 0.936 | 1.08 | -0.237 |
| C[N+](C)(C)CCCC[C@@H]1NC(=O)[C@H]2C[C@@H](C(=O)NCCCCCCN)[C@@H](c3ccc(O)cc3)N2C1=O | 1.38 | 0.608 | 0.659 | 0.587 (inactive) | 0.687 | 1.3 | -0.397 | -0.0878 | 0.0717 | -0.695 |
| COc1ccc(CCNC(=O)[C@@H]2c3ccccc3C(=O)N(Cc3cc(C(F)(F)F)cc(C(F)(F)F)c3)[C@H]2c2ccc(CO)cc2)cc1 | 1.1 | 0.0172 | 0.716 | -0.082 (inactive) | 0.0696 | -0.331 | -0.358 | -0.272 | -0.594 | -0.167 |
| CCOc1cc(C(O)C2C=CC3C(=O)N(C)C(=O)C3N2Nc2ccccc2)ccc1O (stereo not given) | 0.764 | 0.791 | 0.0692 | 0.719 (inactive) | 0.736 | 0.57 | 0.0228 | 0.0592 | -0.329 | 0.569 |
| O=C1OCCC=C[C@H]2OC34C=CCN(Cn5nnc6ccccc65)C(=O)[C@H]3N(CCCCCCO)C(=O)[C@@H]4C12 (stereo not given in full) | 1.8 | -0.0278 | 0.337 | 0.415 (inactive) | -0.893 | -0.357 | -1.23 | -0.822 | -1.03 | -0.157 |
| COCCOC(=O)N1C(=O)[C@@]2(c3cc(C#CC4=CCCCC4)ccc31)[C@H](c1ccc(OCCO)cc1)N1[C@H](c3ccccc3)[C@H](c3ccccc3)OC(=O)[C@H]1[C@@H]2C(=O)N1CCN(c2ncccn2)CC1 | 0.28 | 0.0367 | 0.262 | 0.515 (inactive) | 1.34 | 1.3 | 0.494 | 0.866 | 0.605 | 0.783 |
| CCOC(=O)C1=CC[C@@H](c2ccc(OCc3ccccc3)c(OC)c2)N(S(=O)(=O)c2ccc(C)cc2)[C@H]1c1ccc(SC)cc1 | 1.26 | 0.842 | 1.04 | 0.236 (inactive) | 1.1 | 0.587 | 0.838 | 1.12 | 0.174 | 0.994 |
| CCCCC(O)C1C=CC2C(=O)N(c3ccccc3)C(=O)C2N1Nc1ccc(C(C)C)cc1 (stereo not given) | 0.562 | -0.109 | 0.214 | -0.479 (inactive) | 1.05 | 1.26 | 0.341 | 1.04 | 0.223 | 0.63 |
| COC(=O)c1nc2oc1CC[C@@H](CO)NC(=O)N(C)Cc1cnnn1C[C@H](Cc1ccccc1)NC2=O | 1.81 | -0.148 | 0.106 | -0.495 (inactive) | -0.0412 | -1.05 | -0.913 | 0.228 | -0.682 | 0.139 |
| Cc1ccc(S[C@]2(C(=O)O)CC(=O)N(Cc3cc(C(F)(F)F)cc(C(F)(F)F)c3)[C@@H]2c2ccc(CO)cc2)cc1 | 1.2 | 0.326 | 1.14 | -0.262 (inactive) | -1.65 | -1.03 | -1.89 | -1.92 | -2.26 | -0.131 |
| CC1=C[C@@]2(CO)C(=O)[C@]3(CO3)[C@@H]1[C@H]1[C@]2(C)C=C(CO)C(=O)[C@]12CO2 | 0.451 | 0.0159 | -0.52 | -0.23 (inactive) | 0.302 | 0.296 | 0.33 | 0.951 | 0.241 | 0.421 |
| C=CCN1C(=O)[C@@]2(CCS(=O)(=O)c3ccccc3)N=C(c3ccc(OCCCO)cc3)O[C@H]2c2ccccc21 | 1.32 | 0.331 | 0.482 | 0.095 (inactive) | 0.69 | 1.33 | 0.958 | 1.14 | 0.822 | 1.18 |
